# Assay results taken from PubChem BioAssay AID623892 (Vanderbilt Specialized Chemistry Center, 2012).
# A number with no mark means an inactive call.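 How the source made its calls: active means potentiator with a glutamate EC50 fold shift of at least 2, or antagonist at 0.5 or below; inactive means fold shift between 0.5 and 2.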
# Target: Metabotropic glutamate receptor 8 (Rattus norvegicus) (UniProt P70579)
# Assay: mGlu8 glutamate response modulation check – cell-based, rat, thallium flux, selectivity assay for mGlu4 lead optimization, profiling panel (AID 623892)
# Conditions: HEK cells rat mGlu8, thallium flux, at 10 µM
# Chain of Metabotropic glutamate receptor 8 (Rattus norvegicus) (P70579 whole entry, looked up): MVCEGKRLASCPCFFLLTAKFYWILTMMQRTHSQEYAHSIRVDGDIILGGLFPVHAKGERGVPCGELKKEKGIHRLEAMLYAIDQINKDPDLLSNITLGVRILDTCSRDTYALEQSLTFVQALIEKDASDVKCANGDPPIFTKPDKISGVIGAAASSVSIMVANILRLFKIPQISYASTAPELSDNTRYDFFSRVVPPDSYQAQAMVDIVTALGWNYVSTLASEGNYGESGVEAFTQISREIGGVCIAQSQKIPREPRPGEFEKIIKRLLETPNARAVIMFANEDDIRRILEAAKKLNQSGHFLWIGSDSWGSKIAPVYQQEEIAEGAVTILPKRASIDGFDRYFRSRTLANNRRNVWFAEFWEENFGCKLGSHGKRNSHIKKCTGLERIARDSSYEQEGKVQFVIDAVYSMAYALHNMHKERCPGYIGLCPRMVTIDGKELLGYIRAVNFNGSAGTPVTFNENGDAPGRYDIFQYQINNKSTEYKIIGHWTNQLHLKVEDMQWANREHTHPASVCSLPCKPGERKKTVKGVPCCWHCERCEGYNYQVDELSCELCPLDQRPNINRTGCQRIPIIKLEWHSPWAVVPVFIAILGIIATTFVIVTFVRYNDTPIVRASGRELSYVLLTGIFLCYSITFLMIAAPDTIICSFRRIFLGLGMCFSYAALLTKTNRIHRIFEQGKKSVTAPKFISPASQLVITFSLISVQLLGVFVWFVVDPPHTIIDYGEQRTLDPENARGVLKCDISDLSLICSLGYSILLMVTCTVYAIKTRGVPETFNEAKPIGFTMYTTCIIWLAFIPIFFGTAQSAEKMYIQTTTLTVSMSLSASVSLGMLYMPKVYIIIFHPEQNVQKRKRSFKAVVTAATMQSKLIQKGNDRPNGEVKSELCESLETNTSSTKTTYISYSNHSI
structure (smiles),measurement,value
O=C(Nc1cccc(Cl)c1)c1ccccn1,fold shift of glutamate EC50,1.47
